Assay results from the supplement of paper PMC10849652.
The full data set covers some 8,800 targets. This sample favours those with a hit. About 0.5% of all pairs of compound and target were hits.

How the values were obtained:
Experiment in all cases: log2 fold change, soluble protein after heating vs DMSO (PISA); higher = thermal stabilisation; K562 lysate, 10 uM; active = over 0.2 and 3.5 SD of the protein, either way, in both replicates (recomputed)
nilotinib = compound: Cc1cn(-c2cc(NC(=O)c3ccc(C)c(Nc4nccc(-c5cccnc5)n4)c3)cc(C(F)(F)F)c2)cn1 [nilotinib]
How it was run: (§1)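 Dounce homogenisation of K562 pellets in PBS pH 7.4 with 1 mM MgCl2 produced a crude extract, used at 1 mg/mL protein. Exposure to 10 μM compound lasted 30 min, and aliquots were then heated for 3 min across 48°C-58°C, pooled and brought to 0.5% NP-40 at 4°C. The supernatant after 21,000xg for 90 min was quantified by TMTpro 16plex LC-MS/MS with channel sums equalised. Duplicate values are given as log-two fold change in thermal stability relative to solvent controls.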

[1] = compound: Cc1nc(Nc2n[nH]c3c2CN(C(=O)N[C@H](CN(C)C)c2ccccc2)C3(C)C)c2sccc2n1
How it was run: as §1

dasatinib = compound: Cc1nc(Nc2ncc(C(=O)Nc3c(C)cccc3Cl)s2)cc(N2CCN(CCO)CC2)n1 [dasatinib]
How it was run: as §1

[2] = compound: Cc1ncc(-c2ccnc(Nc3ccc(S(C)(=O)=O)cc3)n2)n1C(C)C
How it was run: as §1

[3] = compound: Cn1cc(-c2ccc3c(c2)CCN3C(=O)Cc2cccc(C(F)(F)F)c2)c2c(N)ncnc21
How it was run: as §1

quisinostat = compound: Cn1cc(CNCC2CCN(c3ncc(C(=O)NO)cn3)CC2)c2ccccc21 [quisinostat]
How it was run: as §1

tipifarnib = compound: Cn1cncc1[C@@](N)(c1ccc(Cl)cc1)c1ccc2c(c1)c(-c1cccc(Cl)c1)cc(=O)n2C [tipifarnib]
How it was run: as §1

[4] = compound: NC(=O)Nc1cc(-c2cccc(F)c2)sc1C(=O)N[C@H]1CCCNC1
How it was run: as §1

[5] = compound: NC(=O)c1cnc(N[C@@H]2CCCC[C@@H]2N)nc1Nc1cccc(-n2nccn2)c1
How it was run: as §1

[6] = compound: NC1(c2ccc(-c3nc4ccn5c(=O)[nH]nc5c4cc3-c3ccccc3)cc2)CCC1
How it was run: as §1

[7] = compound: NCC(=O)Nc1ccc(-n2nc(C(F)(F)F)cc2-c2ccc3c(ccc4ccccc43)c2)cc1
How it was run: as §1

vorinostat = compound: O=C(CCCCCCC(=O)Nc1ccccc1)NO [vorinostat]
How it was run: as §1

silmitasertib = compound: O=C(O)c1ccc2c(c1)nc(Nc1cccc(Cl)c1)c1ccncc12 [silmitasertib]
How it was run: as §1

[8] = compound: O=C1NC(=O)C(c2cnc3ccccn23)=C1c1cn2c3c(cc(F)cc13)CN(C(=O)N1CCCCC1)CC2
How it was run: as §1

entospletinib = compound: c1cn2cc(-c3ccc4cn[nH]c4c3)nc(Nc3ccc(N4CCOCC4)cc3)c2n1 [entospletinib]
How it was run: as §1

Measured: log2 fold change

MAPK14 isoform 2 (UniProt Q16539)
Sequence of UniProt Q16539 (Q16539 whole entry, looked up): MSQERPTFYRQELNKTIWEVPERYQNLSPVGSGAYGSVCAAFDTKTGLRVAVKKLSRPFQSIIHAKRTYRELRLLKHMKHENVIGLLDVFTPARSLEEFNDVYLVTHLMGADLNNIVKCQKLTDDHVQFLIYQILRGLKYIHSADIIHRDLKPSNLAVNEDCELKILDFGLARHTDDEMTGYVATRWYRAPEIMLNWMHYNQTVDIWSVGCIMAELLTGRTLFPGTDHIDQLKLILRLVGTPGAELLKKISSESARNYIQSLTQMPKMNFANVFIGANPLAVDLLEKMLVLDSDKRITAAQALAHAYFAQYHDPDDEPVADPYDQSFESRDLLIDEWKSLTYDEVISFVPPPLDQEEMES
active: dasatinib 0.879
inactive: nilotinib 0.523 | [1] 0.041 | [2] 0.037 | [3] 0.033 | quisinostat -0.031 | tipifarnib -0.039 | [4] -0.035 | [5] 0.076 | [6] -0.018 | [7] -0.06 | vorinostat -0.328 | silmitasertib 0.291 | [8] -0.092 | entospletinib -0.015

L3HYPDH (UniProt Q96EM0)
Sequence of UniProt Q96EM0 (Q96EM0 whole entry, looked up): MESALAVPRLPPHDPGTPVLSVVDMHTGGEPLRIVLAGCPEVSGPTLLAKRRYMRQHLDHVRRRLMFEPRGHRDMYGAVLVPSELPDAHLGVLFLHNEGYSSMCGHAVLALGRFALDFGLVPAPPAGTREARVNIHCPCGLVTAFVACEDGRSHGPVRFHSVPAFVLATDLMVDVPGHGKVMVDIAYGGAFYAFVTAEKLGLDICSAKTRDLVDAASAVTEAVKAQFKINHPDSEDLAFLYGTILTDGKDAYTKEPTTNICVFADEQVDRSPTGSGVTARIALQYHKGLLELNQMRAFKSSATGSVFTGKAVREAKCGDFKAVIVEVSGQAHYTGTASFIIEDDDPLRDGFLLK
active: vorinostat -0.31
inactive: nilotinib 0.019 | [1] 0.015 | dasatinib 0.073 | [2] 0.001 | [3] -0.003 | quisinostat -0.053 | tipifarnib -0.002 | [4] 0.033 | [5] 0.015 | [6] 0.009 | [7] 0.023 | silmitasertib 0 | [8] -0.02 | entospletinib -0.005

LUC7L (UniProt Q9NQ29)
Sequence of UniProt Q9NQ29 (Q9NQ29 whole entry, looked up): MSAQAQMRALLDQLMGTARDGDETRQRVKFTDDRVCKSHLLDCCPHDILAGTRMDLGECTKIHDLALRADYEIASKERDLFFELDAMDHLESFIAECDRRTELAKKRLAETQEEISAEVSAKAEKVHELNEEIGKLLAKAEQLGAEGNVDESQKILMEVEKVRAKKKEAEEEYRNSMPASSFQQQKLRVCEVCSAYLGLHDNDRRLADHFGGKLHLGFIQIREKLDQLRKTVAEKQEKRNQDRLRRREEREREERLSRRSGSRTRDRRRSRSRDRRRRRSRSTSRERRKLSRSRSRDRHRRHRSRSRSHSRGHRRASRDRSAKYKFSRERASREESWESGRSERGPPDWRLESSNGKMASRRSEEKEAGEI
inactive: nilotinib -0.027 | [1] -0.113 | dasatinib -0.032 | [2] -0.047 | [3] 0.023 | quisinostat 0.22 | tipifarnib 0.033 | [4] -0.207 | [5] -0.014 | [6] 0.032 | [7] 0.003 | vorinostat 0.136 | silmitasertib -0.126 | [8] -0.016 | entospletinib -0.019

KRR1 (UniProt Q13601)
active: quisinostat -0.336
inactive: nilotinib -0.057 | [1] 0.058 | dasatinib -0.014 | [2] 0.006 | [3] 0.012 | tipifarnib -0.039 | [4] 0.018 | [5] 0.022 | [6] -0.08 | [7] 0.013 | vorinostat 0.02 | silmitasertib 0.013 | [8] 0.101 | entospletinib 0.011

KLC4 isoform 3 (UniProt Q9NSK0)
active: vorinostat -0.557
inactive: nilotinib -0.023 | [1] 0.047 | dasatinib -0.013 | [2] 0.089 | [3] 0.048 | quisinostat -0.018 | tipifarnib -0.015 | [4] 0.01 | [5] 0.021 | [6] -0.003 | [7] 0.01 | silmitasertib 0.009 | [8] -0.041 | entospletinib -0.006

MMS19 isoform 8 (UniProt Q96T76)
inactive: nilotinib -0.014 | [1] 0.019 | dasatinib -0.043 | [2] 0.018 | [3] -0.011 | quisinostat -0.056 | tipifarnib -0.002 | [4] 0.053 | [5] 0.014 | [6] 0.004 | [7] 0.057 | silmitasertib 0.054 | [8] 0.029 | entospletinib 0.024
active: vorinostat -0.372

MINDY1 isoform 3 (UniProt Q8N5J2)
Sequence of UniProt Q8N5J2 (Q8N5J2 whole entry, looked up): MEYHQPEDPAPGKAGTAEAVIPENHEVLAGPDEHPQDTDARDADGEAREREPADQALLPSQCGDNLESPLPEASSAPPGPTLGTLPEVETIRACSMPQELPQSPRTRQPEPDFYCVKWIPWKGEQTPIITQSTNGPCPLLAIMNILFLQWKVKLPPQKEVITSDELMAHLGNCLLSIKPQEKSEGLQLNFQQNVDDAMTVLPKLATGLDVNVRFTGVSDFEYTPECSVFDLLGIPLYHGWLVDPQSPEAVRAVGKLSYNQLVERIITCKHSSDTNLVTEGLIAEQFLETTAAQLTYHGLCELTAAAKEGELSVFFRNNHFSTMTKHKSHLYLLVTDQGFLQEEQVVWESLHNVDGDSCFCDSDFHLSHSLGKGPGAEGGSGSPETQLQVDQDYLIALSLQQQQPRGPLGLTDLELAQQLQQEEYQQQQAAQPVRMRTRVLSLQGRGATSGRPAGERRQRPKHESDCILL
inactive: nilotinib -0.03 | [1] 0.154 | dasatinib -0.086 | [2] 0.271 | [3] 0.159 | quisinostat -0.006 | tipifarnib 0.022 | [4] -0.072 | [6] 0.038 | [7] -0.097 | vorinostat -0.186 | silmitasertib 0.144 | [8] 0.166 | entospletinib -0.052
active: [5] 0.548

MLXIP (UniProt Q9HAP2)
Sequence of UniProt Q9HAP2 (Q9HAP2 whole entry, looked up): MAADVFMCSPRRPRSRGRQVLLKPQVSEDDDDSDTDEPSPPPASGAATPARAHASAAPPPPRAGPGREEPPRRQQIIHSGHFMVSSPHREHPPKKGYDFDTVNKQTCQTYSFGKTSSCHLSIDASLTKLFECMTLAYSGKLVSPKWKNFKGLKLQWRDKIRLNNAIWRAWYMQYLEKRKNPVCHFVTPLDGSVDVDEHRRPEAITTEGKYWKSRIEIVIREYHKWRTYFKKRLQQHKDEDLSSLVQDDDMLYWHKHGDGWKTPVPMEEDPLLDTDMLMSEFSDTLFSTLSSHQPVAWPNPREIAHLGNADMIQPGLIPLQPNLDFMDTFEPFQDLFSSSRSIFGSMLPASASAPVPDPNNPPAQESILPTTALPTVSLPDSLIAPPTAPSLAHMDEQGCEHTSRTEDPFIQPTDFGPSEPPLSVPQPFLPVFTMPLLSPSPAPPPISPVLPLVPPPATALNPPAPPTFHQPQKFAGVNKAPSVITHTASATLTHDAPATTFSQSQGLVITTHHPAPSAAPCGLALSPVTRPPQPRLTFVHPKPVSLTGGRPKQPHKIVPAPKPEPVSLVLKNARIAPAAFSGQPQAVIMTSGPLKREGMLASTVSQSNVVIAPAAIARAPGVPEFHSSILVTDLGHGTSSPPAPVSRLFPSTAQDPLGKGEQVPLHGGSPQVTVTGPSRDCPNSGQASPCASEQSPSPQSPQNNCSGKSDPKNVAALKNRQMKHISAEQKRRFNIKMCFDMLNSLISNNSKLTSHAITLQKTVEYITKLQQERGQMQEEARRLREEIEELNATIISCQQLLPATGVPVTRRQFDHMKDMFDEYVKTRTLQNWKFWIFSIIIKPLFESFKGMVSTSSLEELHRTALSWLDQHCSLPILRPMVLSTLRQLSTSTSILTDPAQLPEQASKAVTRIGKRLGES
active: vorinostat -0.314
inactive: nilotinib 0.09 | [1] 0.003 | dasatinib -0.068 | [2] 0.003 | [3] 0.02 | quisinostat -0.04 | tipifarnib 0 | [4] 0.082 | [5] -0.01 | [6] -0.028 | [7] 0.037 | silmitasertib 0.026 | [8] 0.079 | entospletinib 0.03

KIF14 (UniProt Q15058)
active: vorinostat -0.286
inactive: nilotinib 0.003 | [1] 0.042 | dasatinib -0.035 | [2] 0.033 | [3] 0.007 | quisinostat -0.139 | tipifarnib -0.046 | [4] 0 | [5] 0.001 | [6] -0.024 | [7] 0.082 | silmitasertib -0.016 | [8] -0.019 | entospletinib -0.055

MAP4 (UniProt E7EVA0)
inactive: nilotinib 0.073 | [1] 0.021 | dasatinib -0.009 | [2] 0.046 | [3] 0.057 | tipifarnib -0.031 | [4] 0.024 | [5] 0.016 | [6] -0.1 | [7] -0.044 | vorinostat 0.025 | silmitasertib 0.028 | [8] 0.079 | entospletinib -0.025
active: quisinostat -0.271

KSR1 (UniProt Q8IVT5)
active: vorinostat -0.49
inactive: nilotinib 0 | [1] -0.04 | dasatinib -0.106 | [2] 0.056 | [3] 0.057 | quisinostat -0.015 | tipifarnib -0.116 | [4] 0.069 | [5] 0.051 | [6] 0.003 | [7] 0.029 | silmitasertib 0.081 | [8] 0.031 | entospletinib -0.025

MPDZ (UniProt O75970)
inactive: nilotinib -0.097 | [1] 0.245 | dasatinib -0.082 | [2] -0.059 | [3] -0.049 | quisinostat -0.084 | tipifarnib 0.328 | [4] -0.057 | [5] -0.041 | [6] 0.112 | [7] 0.058 | silmitasertib 0.066 | [8] 0.177 | entospletinib -0.111
active: vorinostat -0.59

MRPL12 (UniProt P52815)
inactive: nilotinib 0.032 | [1] -0.01 | dasatinib 0.034 | [2] 0.099 | [3] -0.013 | quisinostat 0.084 | tipifarnib 0.031 | [4] -0.023 | [5] -0.022 | [6] -0.006 | [7] -0.07 | vorinostat 0.116 | silmitasertib -0.023 | [8] 0 | entospletinib -0.152

MGST1 (UniProt P10620)
Sequence of UniProt P10620 (P10620 whole entry, looked up): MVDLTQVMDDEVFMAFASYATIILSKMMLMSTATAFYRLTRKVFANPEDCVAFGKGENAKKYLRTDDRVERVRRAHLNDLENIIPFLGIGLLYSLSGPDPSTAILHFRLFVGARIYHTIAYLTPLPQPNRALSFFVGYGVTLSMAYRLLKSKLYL
inactive: nilotinib 0.033 | [1] -0.002 | dasatinib -0.012 | [2] -0.017 | [3] 0.014 | quisinostat -0.029 | tipifarnib 0.02 | [4] 0.085 | [5] -0.007 | [6] -0.012 | [7] -0.013 | vorinostat 0.037 | silmitasertib -0.013 | [8] 0.031 | entospletinib -0.01

MAPKAPK2 (UniProt P49137)
Sequence of UniProt P49137 (P49137 whole entry, looked up): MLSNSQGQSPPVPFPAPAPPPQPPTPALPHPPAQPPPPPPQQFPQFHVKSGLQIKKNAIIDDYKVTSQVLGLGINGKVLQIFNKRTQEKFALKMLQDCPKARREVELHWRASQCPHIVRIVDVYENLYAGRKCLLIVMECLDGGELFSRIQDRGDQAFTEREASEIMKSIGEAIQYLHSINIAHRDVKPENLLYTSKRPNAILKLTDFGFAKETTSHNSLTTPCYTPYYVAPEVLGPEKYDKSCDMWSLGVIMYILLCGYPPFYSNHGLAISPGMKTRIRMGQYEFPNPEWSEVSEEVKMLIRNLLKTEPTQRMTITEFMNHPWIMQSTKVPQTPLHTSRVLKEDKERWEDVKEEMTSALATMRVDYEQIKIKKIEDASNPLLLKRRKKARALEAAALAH
active: vorinostat -0.36
inactive: nilotinib 0.032 | [1] 0.068 | dasatinib -0.043 | [2] -0.008 | [3] 0 | quisinostat 0.01 | tipifarnib 0.032 | [4] 0.148 | [5] 0.022 | [6] 0.008 | [7] -0.019 | silmitasertib 0.072 | [8] -0.014 | entospletinib 0.04

MAPKAPK5 (UniProt Q8IW41)
Sequence of UniProt Q8IW41 (Q8IW41 whole entry, looked up): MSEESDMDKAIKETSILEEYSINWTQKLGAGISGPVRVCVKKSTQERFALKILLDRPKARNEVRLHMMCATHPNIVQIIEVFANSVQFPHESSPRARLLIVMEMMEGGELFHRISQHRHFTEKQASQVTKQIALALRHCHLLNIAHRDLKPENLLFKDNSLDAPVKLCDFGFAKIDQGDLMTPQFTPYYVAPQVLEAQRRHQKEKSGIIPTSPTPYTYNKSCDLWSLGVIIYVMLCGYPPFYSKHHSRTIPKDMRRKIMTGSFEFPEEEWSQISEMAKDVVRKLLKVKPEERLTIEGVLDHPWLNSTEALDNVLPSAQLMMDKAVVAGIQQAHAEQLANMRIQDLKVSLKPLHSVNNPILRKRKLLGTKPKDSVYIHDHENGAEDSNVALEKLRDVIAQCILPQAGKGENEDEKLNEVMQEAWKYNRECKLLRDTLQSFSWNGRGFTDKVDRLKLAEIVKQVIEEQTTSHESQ
active: [4] 0.519
inactive: nilotinib -0.003 | [1] 0.056 | dasatinib 0.011 | [2] 0.064 | [3] 0.024 | quisinostat -0.222 | tipifarnib -0.065 | [5] -0.006 | [6] -0.006 | [7] -0.012 | vorinostat 0.07 | silmitasertib 0.002 | [8] 0.052 | entospletinib 0.028

MAD2L2 (UniProt Q9UI95)
Sequence of UniProt Q9UI95 (Q9UI95 whole entry, looked up): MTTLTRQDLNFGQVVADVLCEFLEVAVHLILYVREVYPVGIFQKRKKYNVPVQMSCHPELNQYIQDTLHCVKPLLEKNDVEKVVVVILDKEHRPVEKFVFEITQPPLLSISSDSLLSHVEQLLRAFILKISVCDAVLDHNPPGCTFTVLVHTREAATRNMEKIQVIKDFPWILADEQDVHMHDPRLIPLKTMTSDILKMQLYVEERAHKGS
active: vorinostat -0.348
inactive: nilotinib 0.031 | [1] -0.029 | dasatinib -0.064 | [2] 0.006 | [3] -0.035 | quisinostat -0.231 | tipifarnib -0.015 | [4] 0.064 | [5] 0.117 | [6] -0.065 | [7] 0.075 | silmitasertib -0.006 | [8] -0.02 | entospletinib 0.017

MAPK3 (UniProt P27361)
Sequence of UniProt P27361 (P27361 whole entry, looked up): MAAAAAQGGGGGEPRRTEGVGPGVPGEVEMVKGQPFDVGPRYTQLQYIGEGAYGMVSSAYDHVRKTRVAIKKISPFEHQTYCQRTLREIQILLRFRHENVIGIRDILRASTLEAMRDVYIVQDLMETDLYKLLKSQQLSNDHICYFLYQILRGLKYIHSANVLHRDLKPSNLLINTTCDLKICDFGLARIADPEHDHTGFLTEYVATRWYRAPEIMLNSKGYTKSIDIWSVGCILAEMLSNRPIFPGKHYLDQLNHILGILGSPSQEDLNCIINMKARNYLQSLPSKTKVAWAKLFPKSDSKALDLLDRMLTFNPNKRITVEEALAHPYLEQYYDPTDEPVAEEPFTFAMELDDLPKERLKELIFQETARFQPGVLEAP
inactive: nilotinib 0.009 | dasatinib -0.026 | [2] 0.141 | [3] -0.019 | quisinostat 0.016 | tipifarnib -0.013 | [4] 0.022 | [5] 0.094 | [6] -0.003 | [7] -0.016 | vorinostat -0.005 | silmitasertib 0.02 | [8] 0.038 | entospletinib -0.013
active: [1] 0.272

KIF2C (UniProt Q99661)
Sequence of UniProt Q99661 (Q99661 whole entry, looked up): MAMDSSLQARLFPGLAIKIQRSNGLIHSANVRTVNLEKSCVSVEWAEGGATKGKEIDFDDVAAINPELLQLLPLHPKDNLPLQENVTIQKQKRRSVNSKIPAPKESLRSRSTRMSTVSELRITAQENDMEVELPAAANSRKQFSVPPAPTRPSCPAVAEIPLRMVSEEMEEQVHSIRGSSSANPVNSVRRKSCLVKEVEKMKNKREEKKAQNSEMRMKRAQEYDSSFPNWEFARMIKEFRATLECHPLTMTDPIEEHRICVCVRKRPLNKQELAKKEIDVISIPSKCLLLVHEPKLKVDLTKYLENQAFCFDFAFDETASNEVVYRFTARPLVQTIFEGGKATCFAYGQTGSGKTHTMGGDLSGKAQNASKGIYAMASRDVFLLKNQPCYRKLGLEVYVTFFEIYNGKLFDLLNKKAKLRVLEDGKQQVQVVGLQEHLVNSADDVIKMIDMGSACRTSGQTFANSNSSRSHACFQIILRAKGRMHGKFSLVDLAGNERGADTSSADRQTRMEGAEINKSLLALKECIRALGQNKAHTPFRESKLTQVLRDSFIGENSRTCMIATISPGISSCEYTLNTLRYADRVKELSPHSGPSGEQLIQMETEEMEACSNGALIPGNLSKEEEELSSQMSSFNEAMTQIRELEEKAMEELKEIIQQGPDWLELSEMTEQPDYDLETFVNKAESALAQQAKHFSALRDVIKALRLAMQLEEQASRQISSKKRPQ
active: vorinostat -0.464
inactive: nilotinib 0.013 | [1] 0.009 | dasatinib -0.021 | [2] 0.002 | [3] 0.028 | quisinostat -0.068 | tipifarnib 0.003 | [4] 0.035 | [5] -0.01 | [6] -0.005 | [7] 0.003 | silmitasertib 0.028 | [8] 0.012 | entospletinib 0.024

MRPL19 (UniProt P49406)
active: vorinostat -0.311
inactive: nilotinib 0.001 | [1] -0.015 | dasatinib -0.039 | [2] -0.004 | [3] 0.005 | quisinostat -0.055 | tipifarnib 0.033 | [4] 0.024 | [5] -0.018 | [6] -0.044 | [7] 0 | silmitasertib 0.012 | [8] 0.027 | entospletinib -0.054
